Data on five molecules can be found in PubChem BioAssay (EPA / NIEHS).

A word on the AC50: it is the concentration giving half of the maximal activity seen.

Read-out in experiment [1]: Macrophage colony-stimulating factor (MCSF), CSF1 (gene 1435)
As to the kind of experiment: BSK_CASM3C_MCSF: BioMAP Diversity Plus: CASM3C Assay for Macrophage colony-stimulating factor (MCSF) Biomarker Activity (AID 2283044).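 Also: M-CSF protein amount quantified by ELISA after 24 h exposure.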 Conditions: primary human coronary artery smooth muscle cells; actives raise or lower the signal.

Read-out in experiment [2]: Low-density lipoprotein receptor (LDLR), LDLR (gene 3949)
As to the kind of experiment: BSK_CASM3C_LDLR: BioMAP Diversity Plus: CASM3C Assay for Low-density lipoprotein receptor (LDLR) Biomarker Activity (AID 2283045).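 Also: LDLR protein level on the cell surface quantified by ELISA.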 To be noted: primary human coronary artery smooth muscle cells; actives raise or lower the signal.

Read-out in experiment [3]: Monocyte Chemoattractant Protein-1 (MCP1), CCL2 (gene 6347)
As to the kind of experiment: BSK_CASM3C_MCP1: BioMAP Diversity Plus: CASM3C Assay for Monocyte Chemoattractant Protein-1 (MCP1) Biomarker Activity (AID 2283046).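 Also: MCP-1 level quantified by ELISA 24 h after dosing.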 To be noted: primary human coronary artery smooth muscle cells; actives raise or lower the signal.

Experiment [4] can be described thus: BSK_CASM3C_Proliferation: Cell Proliferation Assessment in the BioMAP Diversity Plus: CASM3C Assay (AID 2283047).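 Also: sulforhodamine B total protein stain as relative cell number at 560 nm; sub-confluent cells exposed 48 h before staining; fitted both ways against DMSO so gain or loss of cell number.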 To be noted: primary human coronary artery smooth muscle cells.
Read-out in experiment [5]: Monokine induced gamma interferon (MIG), CXCL9 (gene 4283)
The experiment is described as follows: BSK_CASM3C_MIG: BioMAP Diversity Plus: CASM3C Assay for Monokine induced gamma interferon (MIG) Biomarker Activity (AID 2283048).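 Also: MIG protein level measured by ELISA.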 To be noted: primary human coronary artery smooth muscle cells; actives raise or lower the signal.

Read-out in experiment [6]: serum amyloid A (SAA), SAA1 (gene 6288)
As to the kind of experiment: BSK_CASM3C_SAA: BioMAP Diversity Plus: CASM3C Assay for serum amyloid A (SAA) Biomarker Activity (AID 2283049).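 Also: SAA protein level quantified by ELISA.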 To be noted: primary human coronary artery smooth muscle cells; actives raise or lower the signal.

Experiment [7] can be described thus: BSK_CASM3C_SRB: Viability Assessment in the BioMAP Diversity Plus: CASM3C Assay (AID 2283050).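 Also: cells exposed to compound for 24 h.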 Conditions: primary human coronary artery smooth muscle cells.
Read-out in experiment [8]: Thrombomodulin, THBD (gene 7056)
The experiment is described as follows: BSK_CASM3C_Thrombomodulin: BioMAP Diversity Plus: CASM3C Assay for Thrombomodulin Biomarker Activity (AID 2283051).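 Also: thrombomodulin protein level measured by ELISA 24 h after dosing.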 Conditions: primary human coronary artery smooth muscle cells; actives raise or lower the signal.

Read-out in experiment [9]: Tissue Factor, F3 (gene 2152)
As to the kind of experiment: BSK_CASM3C_TissueFactor: BioMAP Diversity Plus: CASM3C Assay for Tissue Factor Biomarker Activity (AID 2283052).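 Also: cell surface tissue factor protein level read by ELISA.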 Conditions: primary human coronary artery smooth muscle cells; actives raise or lower the signal.

Read-out in experiment [10]: Interferon-gamma inducible Protein 10 (IP10), CXCL10 (gene 3627)
As to the kind of experiment: BSK_hDFCGF_IP10: BioMAP Diversity Plus: hDFCGF Assay for Interferon-gamma inducible Protein 10 (IP10) Biomarker Activity (AID 2283053). Conditions: primary human foreskin fibroblasts; actives raise or lower the signal. In a few lines:
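IP-10 levels, quantified by ELISA, are taken from human foreskin fibroblast cultures 24 h after chemical treatment, with DMSO serving as negative control and baseline for bidirectional analysis.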

Read-out in experiment [11]: Urokinase-type plasminogen activator receptor (uPAR), PLAUR (gene 5329)
As to the kind of experiment: BSK_CASM3C_uPAR: BioMAP Diversity Plus: CASM3C Assay for Urokinase-type plasminogen activator receptor (uPAR) Biomarker Activity (AID 2283054).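 Also: cell-surface uPAR protein level quantified by ELISA.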 Conditions: primary human coronary artery smooth muscle cells; actives raise or lower the signal.

Read-out in experiment [12]: Vascular cell adhesion molecule 1 (VCAM1), VCAM1 (gene 7412)
The experiment is described as follows: BSK_CASM3C_VCAM1: BioMAP Diversity Plus: CASM3C Assay for Vascular cell adhesion molecule 1 (VCAM1) Biomarker Activity (AID 2283055).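 Also: VCAM-1 protein level quantified by ELISA on the cells.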 To be noted: primary human coronary artery smooth muscle cells; actives raise or lower the signal.

Read-out in experiment [13]: Collagen III, COL3A1 (gene 1281)
As to the kind of experiment: BSK_hDFCGF_CollagenIII: BioMAP Diversity Plus: hDFCGF Assay for Collagen III Biomarker Activity (AID 2283056). Conditions: primary human foreskin fibroblasts; actives raise or lower the signal. In a few lines:
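Human foreskin fibroblast primary cultures sampled 24 h after dosing; Collagen III quantified by ELISA. Signal fitted bidirectionally against DMSO baseline.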

Read-out in experiment [14]: Interleukin-8 (IL8), CXCL8 (gene 3576)
As to the kind of experiment: BSK_hDFCGF_IL8: BioMAP Diversity Plus: hDFCGF Assay for Interleukin-8 (IL8) Biomarker Activity (AID 2283058). Conditions: primary human foreskin fibroblasts; actives raise or lower the signal. In a few lines:
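Primary human foreskin fibroblasts (hDFCGF system) dosed with chemical; IL-8 measured by ELISA 24 hours later. Bidirectional curve fitting relative to DMSO baseline; cytotoxicity tracked in parallel cultures by SRB total protein staining.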

Experiment [15] in a line: BSK_hDFCGF_Proliferation: Cell Proliferation Assessment in the BioMAP Diversity Plus: hDFCGF Assay (AID 2283059).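 Also: curves fitted for both rise and fall of signal versus DMSO baseline.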 Conditions: primary human foreskin fibroblasts. In a few lines: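 Steps: dose primary human dermal fibroblasts (foreskin); […] fix in 10% TCA; stain with 0.1% SRB; read 560 nm; fit gain or loss of signal against DMSO.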
Read-out in experiment [16]: Macrophage colony-stimulating factor (MCSF), CSF1 (gene 1435)
As to the kind of experiment: BSK_hDFCGF_MCSF: BioMAP Diversity Plus: hDFCGF Assay for Macrophage colony-stimulating factor (MCSF) Biomarker Activity (AID 2283060). To be noted: primary human foreskin fibroblasts; actives raise or lower the signal. In a few lines: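 Human foreskin fibroblast primary cultures; M-CSF measured by ELISA 24 hours after chemical dosing. Bidirectional fitting relative to DMSO, with overt cytotoxicity tracked by parallel SRB total-protein staining (0.1% SRB, 10% TCA fixation, 560 nm).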

Experiment [17] can be described thus: BSK_hDFCGF_SRB: Viability Assessment in the BioMAP Diversity Plus: hDFCGF Assay (AID 2283061).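 Also: cells exposed to compound for 24 h before the read.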 Conditions: primary human foreskin fibroblasts. In a few lines:
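Human foreskin fibroblasts in 96-well plates were treated 24 h. Total protein was measured by 0.1% SRB staining after 10% TCA fixation, read at 560 nm. Data were fitted bidirectionally against DMSO.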

Read-out in experiment [18]: Monokine induced gamma interferon (MIG), CXCL9 (gene 4283)
The experiment is described as follows: BSK_hDFCGF_MIG: BioMAP Diversity Plus: hDFCGF Assay for Monokine induced gamma interferon (MIG) Biomarker Activity (AID 2283063). To be noted: primary human foreskin fibroblasts; actives raise or lower the signal. In a few lines:
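MIG/CXCL9 measured by ELISA 24 h after dosing primary human skin fibroblasts. Activity fitted in both directions against DMSO controls. Cytotoxicity was checked in parallel cultures by SRB staining read at 560 nm.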

Read-out in experiment [19]: Matrix Metallopeptidase 1 (MMP1), MMP1 (gene 4312)
The experiment is described as follows: BSK_hDFCGF_MMP1: BioMAP Diversity Plus: hDFCGF Assay for Matrix Metallopeptidase 1 (MMP1) Biomarker Activity (AID 2283064). Conditions: primary human foreskin fibroblasts; actives raise or lower the signal. In a few lines: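 Primary human foreskin fibroblasts in the hDFCGF system were dosed with test chemical, and MMP1 was measured by ELISA 24 h later. Values come from bidirectional curve fitting against the DMSO baseline.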

Read-out in experiment [20]: Vascular cell adhesion molecule 1 (VCAM1), VCAM1 (gene 7412)
The experiment is described as follows: BSK_hDFCGF_VCAM1: BioMAP Diversity Plus: hDFCGF Assay for Vascular cell adhesion molecule 1 (VCAM1) Biomarker Activity (AID 2283065).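 As to AC50: VCAM-1 protein level quantified by ELISA after 24 h chemical exposure.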 To be noted: primary human foreskin fibroblasts; actives raise or lower the signal. In a few lines:
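Human foreskin fibroblast primary cells dosed with chemical, VCAM-1 measured by ELISA at 24 h. Bidirectional curve fitting relative to DMSO as negative control/baseline.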

Several values for one entry are separate records, joined by “and”; a condition that tells them apart may be missing. Equal values may be shown once. Some compounds were tested as several samples or in several runs, with calls that do not always agree. Activity calls are given as the source filed them. The calls were made as follows: active = hit-call score of the fitted dose curve at least 0.9, where 1 is the maximum; inactive = score below 0.9.

For `C/C=C\C/C=C/CCCCCCCCOC(C)=O`, the AC50 in experiment [1] is 20 µM (active); in experiment [4] it was 26.4 µM (active); in [5], 28.5 µM (active); in [6] it was 32.3 µM (active); in experiment [7] it was 36.9 µM (active); in [9], 6.46 µM (active). In addition, the AC50 in experiment [10] is 34.3 µM (active); in experiment [11], 32.7 µM (active); in experiment [12], 23.3 µM (active); in [13], 20 µM (active); in experiment [15], 29.7 µM (active); in experiment [16] it was 29.9 µM (active). The AC50 in experiment [17] was 31.7 µM (active); in experiment [18], 28.3 µM (active); in experiment [19], 32.9 µM (active); in experiment [20], 24.6 µM (active). Moreover, the outcome in [2], in experiment [3], in [8] and in experiment [14] was inactive.
Take `CCCCCCCCCCCCCCCC[N+](C)(C)CC`: the AC50 in [1] is 1.93 µM (active); in [2] it was 2.94 µM (active); in experiment [3] it was 3.54 µM (active); in [4] it was 1.61 µM (active); in experiment [5], 6.02 µM (active); in [6], 2.61 µM (active). Also, the AC50 in experiment [7] is 1.88 µM (active); in experiment [9] it was 2.19 µM (active); in experiment [10], 2.84 µM (active); in experiment [11] it was 3.16 µM (active); in [12] it was 4.21 µM (active); in experiment [13], 0.447 µM (active). The AC50 in experiment [14] was 12.4 µM (active); in experiment [15], 0.484 µM (active); in experiment [16], 1.49 µM (active); in [17], 1.28 µM (active); in [18], 3.45 µM (active); in [19], 4.94 µM (active). In [20], the AC50 was 1.82 µM (active). For the same molecule, in experiment [8], the result was inactive.
Take `O=c1c2ccccc2oc2ccccc12`: the result in [1], in [2], in [3], in experiment [4], in experiment [5] and in [6] was inactive. Besides, the outcome in experiment [7], in experiment [8], in experiment [10], in experiment [11], in [12] and in [13] was inactive. In addition, the outcome in experiment [14], in experiment [15], in experiment [16], in experiment [17], in experiment [18] and in experiment [19] was inactive. For the same molecule, the result in [20] was inactive. The half-maximal activity concentration (AC50) in [9] is 2.7 µM (active).
For the molecule `C=CCOCC(O)CCl` (centres undefined), the result in experiment [1], in experiment [2], in [3], in experiment [4], in experiment [5] and in [6] was inactive. Also, the outcome in experiment [7], in experiment [8], in [9], in experiment [10], in experiment [11] and in experiment [12] was inactive. The result in experiment [13], in experiment [14], in [15], in experiment [16], in experiment [17] and in experiment [18] was inactive. Moreover, the outcome in experiment [19] and in [20] was inactive.
As to `Nc1ccc(N)c(Cl)c1`, the concentration at half-maximal activity (AC50) in experiment [1] was 8.11 µM (active) and 1.83 µM (active); in [4], 28.7 µM (active); in experiment [5] it was 6.03 µM (active); in [7] it was 16.1 µM (active); in experiment [8], 2.9 µM (active) and 3.08 µM (active); in experiment [9], 1.13 µM (active). The half-maximal activity concentration (AC50) in experiment [10] was 16 µM (active) and 20.2 µM (active); in [12] it was 27.2 µM (active) and 11.1 µM (active); in experiment [13], 28.4 µM (active); in experiment [15], 9.65 µM (active); in experiment [16] it was 14.9 µM (active) and 16.5 µM (active); in experiment [17] it was 32.3 µM (active) and 32.1 µM (active). The AC50 in experiment [18] is 17.2 µM (active) and 17.5 µM (active); in experiment [19], 34.5 µM (active) and 33 µM (active); in experiment [20], 13 µM (active) and 17.1 µM (active). The outcome in experiment [2], in experiment [3], in experiment [5], in experiment [6], in experiment [7] and in experiment [9] was inactive. The outcome in experiment [11], in [13] and in experiment [14] was inactive.
